Test results: PubChem BioAssay (Tox21)
Records with an inconclusive call do not appear. Where a call stands in place of a potency, no number is given. Some compounds were tested as several samples or in several runs, with calls that do not always agree. Active and inactive are the calls of the source. Unless noted, calls come from the whole dose curve; as a rule, active = well fitted curve in the direction sought with a large enough effect in the repeat runs; inconclusive = weak or mixed curves; inactive = no such curve, though single readings can be large; an effect the other way counts as inactive or inconclusive.

Key:
[1] = biological target: Aryl hydrocarbon receptor (Homo sapiens) (UniProt P35869); experiment: qHTS assay to identify small molecule that activate the aryl hydrocarbon receptor (AhR) signaling pathway (AID 743085); note: nearly all actives have a fitted effect of over 15% in size; note: potency is the fitted concentration of half-maximal effect;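 for activation: HG2L7.5c1 human HepG2 liver cells with stably integrated DRE-driven firefly reporter; series mostly up to about 70 µM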
Sequence of Aryl hydrocarbon receptor (Homo sapiens) (P35869 whole entry, looked up): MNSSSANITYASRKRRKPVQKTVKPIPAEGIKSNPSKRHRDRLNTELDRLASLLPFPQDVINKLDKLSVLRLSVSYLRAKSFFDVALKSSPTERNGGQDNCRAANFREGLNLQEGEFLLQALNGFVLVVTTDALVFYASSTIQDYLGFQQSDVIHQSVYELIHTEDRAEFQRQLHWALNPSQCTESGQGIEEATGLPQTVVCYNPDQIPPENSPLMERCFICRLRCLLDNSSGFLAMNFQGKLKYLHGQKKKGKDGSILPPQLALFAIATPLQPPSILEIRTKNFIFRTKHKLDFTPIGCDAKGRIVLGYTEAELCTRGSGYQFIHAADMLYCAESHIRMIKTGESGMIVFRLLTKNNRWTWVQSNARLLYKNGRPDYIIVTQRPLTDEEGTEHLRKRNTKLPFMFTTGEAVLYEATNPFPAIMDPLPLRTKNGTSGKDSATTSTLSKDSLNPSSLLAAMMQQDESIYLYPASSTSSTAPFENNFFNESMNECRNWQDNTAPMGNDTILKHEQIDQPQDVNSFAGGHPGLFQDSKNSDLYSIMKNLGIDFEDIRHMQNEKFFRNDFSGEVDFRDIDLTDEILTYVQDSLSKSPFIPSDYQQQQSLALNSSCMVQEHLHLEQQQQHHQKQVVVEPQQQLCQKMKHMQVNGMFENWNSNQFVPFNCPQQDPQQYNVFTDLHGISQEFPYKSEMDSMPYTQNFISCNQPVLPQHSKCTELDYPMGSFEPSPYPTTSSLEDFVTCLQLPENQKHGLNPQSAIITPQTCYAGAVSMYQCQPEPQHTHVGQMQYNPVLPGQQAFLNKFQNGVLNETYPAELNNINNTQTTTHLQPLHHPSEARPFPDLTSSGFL
In short: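 AhR agonist activity is inferred from enhanced light output of a DRE-controlled firefly luciferase reporter in HepG2 cells, measured with ONE-Glo following 24 h treatment at 37C.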

[2] = qHTS assay to identify small molecule that activate the aryl hydrocarbon receptor (AhR) signaling pathway - cell viability counter screen (AID 743086); note: nearly all actives have a fitted effect of over 45% in size; note: potency is the fitted concentration of half-maximal effect;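 for viability change, negative = cytotoxic: HepG2 liver cells carrying the AhR DRE luciferase reporter; series mostly up to about 70 µM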
In short: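 HepG2-AhR-luc (HG2L7.5c1) cells, 4000/well, were preincubated 5 h at 37C, exposed to compound in qHTS format for 24 hr at 37C, then given CellTiter-Fluor for 30 min; viability was read as fluorescence in the reporter wells.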

[3] = biological target: Peroxisome proliferator-activated receptor gamma (Homo sapiens) (UniProt P37231); experiment: qHTS assay to identify small molecule agonists of the peroxisome proliferator-activated receptor gamma (PPARg) signaling pathway (AID 743094; active = well fitted activation curve with a large enough effect in the signal ratio in the repeat runs, not every such curve was filed as active; the % refers to the signal ratio)
Sequence of Peroxisome proliferator-activated receptor gamma (Homo sapiens) (P37231 whole entry, looked up): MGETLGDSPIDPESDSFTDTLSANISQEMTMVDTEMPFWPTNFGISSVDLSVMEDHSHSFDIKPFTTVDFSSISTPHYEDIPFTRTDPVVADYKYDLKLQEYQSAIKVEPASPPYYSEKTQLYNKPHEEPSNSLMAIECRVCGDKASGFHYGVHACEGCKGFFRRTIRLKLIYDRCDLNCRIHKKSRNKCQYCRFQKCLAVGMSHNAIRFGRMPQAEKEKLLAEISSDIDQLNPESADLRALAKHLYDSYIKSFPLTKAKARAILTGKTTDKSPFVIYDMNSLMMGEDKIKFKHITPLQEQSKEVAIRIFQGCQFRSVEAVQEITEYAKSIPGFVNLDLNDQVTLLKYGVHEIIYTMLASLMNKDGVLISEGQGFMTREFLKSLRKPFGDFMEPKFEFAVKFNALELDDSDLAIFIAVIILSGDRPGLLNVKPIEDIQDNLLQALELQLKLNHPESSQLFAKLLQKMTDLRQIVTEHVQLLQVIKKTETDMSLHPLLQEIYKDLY
In short: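 Compounds dissolved in DMSO were added to PPARg UAS-bla HEK293H cells for 17 h at 37C, and reporter expression was quantified by fluorescence intensity after 1 h with LiveBLAzer B/G FRET substrate.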

[4] = biological target: Peroxisome proliferator-activated receptor gamma (Homo sapiens) (UniProt P37231); experiment: qHTS assay to identify small molecule antagonists of the peroxisome proliferator-activated receptor gamma (PPARg) signaling pathway (AID 743191; calls by dose curve; note: series mostly up to about 63 µM; nearly all actives have a fitted effect of over 30% in size)
In short: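 GeneBLAzer PPARg UAS-bla HEK293H cells carrying a UAS-driven beta-lactamase reporter were plated at 3000 cells/well, preincubated 5 h at 37C, then given compound for 17 h at 37C; LiveBLAzer B/G FRET substrate was read after 1 h at room temperature.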

[5] = qHTS assay to identify small molecule antagonists of the peroxisome proliferator-activated receptor gamma (PPARg) signaling pathway - cell viability counter screen (AID 743194); conditions: Potency: co-treated with 50 nM rosiglitazone; note: nearly all actives have a fitted effect of over 55% in size
In short: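 PPARg-UAS-bla HEK293H cells were plated, rested 5 h at 37 C, then treated with compounds plus rosiglitazone (50 nM final) for 17 h at 37 C; viability was then read by CellTiter-Glo luminescence after 30 min at room temperature.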

[6] = qHTS assay for small molecule agonists of the antioxidant response element (ARE) signaling pathway (AID 743202; active = well fitted activation curve with a large enough effect in the signal ratio in the repeat runs, not every such curve was filed as active; the % refers to the signal ratio)
In short: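 Compounds delivered in DMSO to ARE-bla HepG2 cells (2,000 cells/well, pre-incubated 5 h) and left 16 h at 37 C. LiveBLAzer B/G FRET substrate then added for 2 h at RT before fluorescence reading.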

[7] = qHTS assay for small molecule agonists of the antioxidant response element (ARE) signaling pathway - cell viability counter screen (AID 743203; calls by dose curve; note: nearly all actives have a fitted effect of over 55% in size)
In short: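 Following 16 hrs of compound treatment at 37C, HepG2 cells with an ARE-controlled beta-lactamase gene were lysed with CellTiter-Glo. Luminescence was read after 30 min at room temperature.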

[8] = qHTS assay for small molecule activators of the heat shock response signaling pathway - cell viability counter screen (AID 743209); note: nearly all actives have a fitted effect of over 50% in size
In short: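 Readout: CellTiter-Glo luminescence, 30 min at room temperature. System: HSE-bla HeLa cells, 1500/well, plated overnight. Treatment: compounds in DMSO, 5 h at 37 C.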

[9] = qHTS assay for small molecule activators of the heat shock response signaling pathway (AID 743210; active = well fitted activation curve with a large enough effect in the signal ratio in the repeat runs, with a control signal flat, not every such curve was filed as active; the % refers to the signal ratio; note: potency is the fitted concentration of half-maximal effect;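 for activation: HeLa cells with beta-lactamase reporter driven by heat shock elements; series mostly up to about 63 µM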)
In short: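 Reporter gene assay: HeLa cells stably bearing an HSE-bla construct, compound treatment 5 h at 37 C, LiveBLAzer substrate 2.5 h at RT, fluorescence intensity.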

[10] = qHTS assay to identify small molecule agonists of the peroxisome proliferator-activated receptor delta (PPARd) signaling pathway - cell viability counter screen (AID 743211); note: nearly all actives have a fitted effect of over 55% in size
In short: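 qHTS cell viability: PPARd-bla HEK293H; 17 h cpd, 37C; CellTiter-Glo, luminescence at 30 min RT.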

SMILES	Potency [1]	Potency [2]	outcome [3]	Potency [4]	Potency [5]	Potency [6]	Potency [7]	Potency [8]	Potency [9]	Potency [10]	viability change, negative = cytotoxic [2]	activation [3]	ratio activity, negative = inhibition [4]	activity change, negative = cytotoxicity [5]	viability change, negative = cytotoxic [7]	activation [9]	activity change, negative = cytotoxicity [10]
NC(=O)CS(=O)C(c1ccccc1)c1ccccc1 (configuration not stated)	inactive	inactive	inactive	inactive	inactive	inactive	inactive	inactive	inactive	inactive	–	–	–	–	–	–	–
ClCCCCCCCl	inactive	inactive	inactive	inactive	inactive	inactive	inactive	inactive	inactive	inactive	–	–	–	–	–	–	–
C#CCOC(=O)/C=C(C)/C=C/CC(C)CCCC(C)C (configuration not stated)	inactive	inactive	inactive	inactive	inactive	inactive	inactive	inactive	–	inactive	–	–	–	–	–	–	–
NNC(N)=O	inactive	inactive	inactive	inactive	inactive	inactive	inactive	inactive	inactive	inactive	–	–	–	–	–	–	–
Cn1c(CCCC(=O)O)nc2cc(N(CCCl)CCCl)ccc21	inactive	inactive	inactive	inactive	inactive	inactive	inactive	inactive	–	inactive	–	–	–	–	–	–	–
BrCCc1ccccc1	inactive	inactive	inactive	inactive	inactive	inactive	inactive	inactive	inactive	inactive	–	–	–	–	–	–	–
CCNc1nc(Cl)nc(NC(C)(C)C)n1	inactive	inactive	inactive	inactive	inactive	inactive	inactive	inactive	inactive	inactive	–	–	–	–	–	–	–
CCN(CC)C1CCCCC1	inactive	inactive	inactive	inactive	inactive	inactive	inactive	–	inactive	inactive	–	–	–	–	–	–	–
CCC(=O)OC1(c2ccccc2)CCN(C)CC1	inactive	inactive	inactive	inactive	inactive	inactive	inactive	inactive	inactive	inactive	–	–	–	–	–	–	–
CCOP(=S)(OCC)Oc1ccc(Cl)cc1Cl	19.3 µM (active)	inactive	inactive	inactive	–	–	inactive	inactive	inactive	inactive	–	–	–	–	–	–	–
CC(C)(N)Cc1ccc(Cl)cc1	inactive	inactive	inactive	inactive	inactive	–	inactive	inactive	inactive	inactive	–	–	–	–	–	–	–
CCCC[N+](=O)[O-]	inactive	inactive	inactive	inactive	inactive	inactive	inactive	–	inactive	inactive	–	–	–	–	–	–	–
CCN(CC)CCOC(=O)C(O)(c1ccccc1)c1ccccc1	inactive	inactive	inactive	inactive	inactive	–	inactive	inactive	–	inactive	–	–	–	–	–	–	–
BrCc1ccc(Br)cc1	inactive	inactive	inactive	inactive	inactive	inactive	inactive	–	inactive	inactive	–	–	–	–	–	–	–
CCOC1Oc2ccc(OS(C)(=O)=O)cc2C1(C)C (configuration not stated)	inactive	inactive	inactive	inactive	inactive	–	–	–	–	inactive	–	–	–	–	–	–	–
[O-][Br+2]([O-])O	inactive	inactive	inactive	inactive	inactive	–	inactive	inactive	inactive	inactive	–	–	–	–	–	–	–
CCNc1nc(NCC)nc(SC)n1	inactive	inactive	inactive	inactive	–	–	inactive	inactive	inactive	inactive	–	–	–	–	–	–	–
Clc1cc2c(cc1Cl)Oc1cc(Cl)c(Cl)cc1O2	0.0011 µM (active)	–	–	–	–	–	–	–	–	–	-4.26% [at 0.341 µM] (inactive)	-9.85% [at 0.285 µM] (inactive)	-3.27% [at 0.275 µM] (inactive)	15.5% [at 0.275 µM, co-treated with 50 nM rosiglitazone] (inactive)	-8.47% [at 0.338 µM] (inactive)	-0.0962% [at 0.275 µM] (inactive)	-2.8% [at 0.275 µM] (inactive)
OP(O)c1ccccc1	inactive	inactive	inactive	–	inactive	inactive	inactive	inactive	inactive	inactive	–	–	–	–	–	–	–
CCOC(=O)C(Cl)Cc1cc(-n2nc(C)n(C(F)F)c2=O)c(F)cc1Cl (configuration not stated)	inactive	inactive	inactive	inactive	inactive	–	inactive	inactive	inactive	inactive	–	–	–	–	–	–	–
COc1ccc2c(C(=O)c3ccc(Cl)cc3)c(C)n(CC(=O)O)c2c1	33.5 µM (active)	inactive	inactive	inactive	–	inactive	inactive	inactive	inactive	–	–	–	–	–	–	–	–
CCC1(c2ccccc2)C(=O)N(COC)C(=O)N(COC)C1=O	inactive	inactive	inactive	inactive	inactive	inactive	inactive	–	–	inactive	–	–	–	–	–	–	–
CN(CCO)CCO	inactive	inactive	inactive	inactive	inactive	–	inactive	–	inactive	inactive	–	–	–	–	–	–	–
C[C@H]1CCCC(=O)CCC/C=C/c2cc(O)cc(O)c2C(=O)O1	inactive	37.1 µM (active) and inactive	inactive	inactive	–	–	inactive	–	12.7 µM (active)	inactive	–	–	–	–	–	–	–
C[N+]1(C)CCCCC1	inactive	inactive	inactive	inactive	–	inactive	inactive	inactive	–	–	–	–	–	–	–	–	–
[P]#[In]	inactive	inactive	inactive	inactive	–	inactive	inactive	inactive	inactive	inactive	–	–	–	–	–	–	–
CCC(C)(C#N)N=NC(C)(C#N)CC (configuration not stated)	inactive	inactive	inactive	inactive	inactive	–	inactive	inactive	–	inactive	–	–	–	–	–	–	–
CCOC(=O)N(C)N=O	inactive	inactive	inactive	inactive	inactive	–	inactive	inactive	–	inactive	–	–	–	–	–	–	–
